Source: PubChem BioAssay AID651674 (The Scripps Research Institute Molecular Screening Center, 2012)
The campaign covered roughly 2,200 compounds. About 1,700 (77%) were called active.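 Rule for the calls: active = mean inhibition across replicate wells exceeding the computed hit threshold (cut at about 13% in these data); inactive = the rest.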 The set was probably picked from earlier hits. Not all results are given here.

Target: Hepatocyte nuclear factor 4-alpha (Homo sapiens) (UniProt P41235)
Assay: HNF4 dimerization inhibitors, counter-screen for ABHD5-PLIN5 interaction inhibitor project, biochemical, split-luciferase complementation, luminescence (AID 651674);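 note: light from luciferase halves that rejoin when HNF4 fusion proteins dimerize; 0% = DMSO only wells and the 100% control is not given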
Details: at 4 µM, stronger effect = higher value

Hepatocyte nuclear factor 4-alpha (Homo sapiens), sequence (P41235 whole entry, looked up, the tested form may be a part): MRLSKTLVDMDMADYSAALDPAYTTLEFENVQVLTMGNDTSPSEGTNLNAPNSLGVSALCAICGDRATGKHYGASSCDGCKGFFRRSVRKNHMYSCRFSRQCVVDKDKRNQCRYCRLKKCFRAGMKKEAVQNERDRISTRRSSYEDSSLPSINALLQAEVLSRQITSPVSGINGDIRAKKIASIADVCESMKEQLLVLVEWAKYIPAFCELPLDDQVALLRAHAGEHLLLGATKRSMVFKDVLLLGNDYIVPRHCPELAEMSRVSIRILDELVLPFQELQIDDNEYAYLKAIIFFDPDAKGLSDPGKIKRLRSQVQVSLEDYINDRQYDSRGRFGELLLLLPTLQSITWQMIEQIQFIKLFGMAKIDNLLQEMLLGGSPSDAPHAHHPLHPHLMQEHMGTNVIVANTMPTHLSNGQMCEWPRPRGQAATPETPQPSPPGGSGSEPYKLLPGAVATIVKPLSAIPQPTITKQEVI

| SMILES | inhibition |
| --- | --- |
| CCc1nnc(NS(=O)(=O)c2ccc(N=Cc3c(O)n(-c4ccccc4)c(=O)[nH]c3=O)cc2)s1 | 33.6% (active) |
| Cc1cccc(N2C(=O)NC(=O)/C(=C\c3cnn(-c4ccccc4)c3)C2=O)c1 | 68.7% (active) |
| CN(C)CC1Oc2ccccc2OC1(O)c1ccccc1 (stereo not given) | 104% (active) |
| CCOC(=O)[C@]12Cc3ccccc3[C@H]1N(C1CCCCC1)C(=O)c1cc(OC)ccc12 | 27.9% (active) |
| COc1ccc(CN2C(=O)NC(=O)/C(=C\c3ccc(OC)c(OC)c3OC)C2=O)cc1 | 31.3% (active) |
